# High-throughput results: PubChem, National Center for Advancing Translational Sciences (NCATS)
# p53ts 32C kill: p53ts cell cytotoxicity, permissive temperature. AID 924. H1299-p53A138V at 32C, ATP luminescence viability, 24 h. 130,000 compounds, 0.93% hits. Potency, µM (highest dose often 46.1 µM), for the others: at the top dose activity change, negative = cytotoxicity, usual class: cytotoxic;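 also: 0% = DMSO and -100% = full killing by reference compound; nearly all actives have a fitted effect of over 55% in size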
#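 H1299-p53 A138V cells (temperature-sensitive p53) exposed 24 h to up to 46 uM compound at 32C, where p53 is wild-type in conformation. Viability read as ATP luminescence and normalised to DMSO and 100 uM tamoxifen. AC50 fitted with the Hill equation.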
# p53ts 39C kill: kills p53ts cells at the nonpermissive temperature; H1299-p53A138V viability at 39C, ATP luminescence, 24 h; Potency, µM (doses to about 46.1 µM), inactives show at the top dose activity change, negative = cell killing, most hits filed as cytotoxic; 130,000 compounds, 1.5% hits; AID 902; also: % is scaled to controls: 0 for no effect and ±100 for the full control effect; nearly all actives have a fitted effect of over 55% in size
# Peg3 imprint: inducers of genomic imprint erasure in mouse ES cells | Potency, µM (series often up to 60.7 µM), for the others: at the highest dose activity change, positive = activation, most hits filed as activators | mouse ES Peg3-LacZ reporter, beta-gal luminescence, 40 h | 110,000 compounds, 0.02% hits
#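 Each well holds 300 Peg3LacZ-Neo (maternal) female ES cells incubated 40 h at 37C, 5% CO2. LacZ is measured by BetaGlo luminescence, with AC50 and maximum efficacy derived from dose-response curves.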
# * hit, by the source's call; ? = inconclusive; / = no result shown; ! = not confirmed by another sample; [ ] = remark or other dose. A selection: hits, their analogues and other compounds. The true share with any hit is near 1.8%. Calls follow the shape of the dose curve; as a rule, active = well fitted curve in the direction sought with a large enough effect; inconclusive = small, poorly fitted or top-dose-only effect, or another doubt; inactive = no such curve, though single readings can be large; an effect the other way counts as inactive or inconclusive. Potency is read from the fitted curve at half-maximal effect.
SMILES,p53ts 32C kill,p53ts 39C kill,Peg3 imprint
COc1cc2c(cc1OC)[C@@]13CCN4CC5=CCO[C@H](CC(=O)O)[C@@H]([C@H]1N2)[C@H]5C[C@H]43,5%[9.22 µM],11%[9.22 µM],-5%[10.9 µM]
[Cl][Pd][Cl].[S-]C1=C2N=CN[C-]2[NH+]=C[N-]1.[S-]c1ncnc2[nH]cnc12,/,/,19%[10.9 µM]
COc1ccc2nc(NC(=O)c3nc(S(=O)(=O)Cc4cccc(C)c4)ncc3Cl)sc2c1,20µM*,10µM*,-35%[10.9 µM]
O=C1CC(N2CCC(n3c(=O)[nH]c4ccccc43)CC2)C(=O)N1c1ccc(F)cc1 (stereo not drawn),4%,8%,-6%
COC(=O)[C@@H]1c2cc3c(c(O)c2[C@@H](O)C[C@]1(C)O)C(=O)c1c(O)cc2c(c1C3=O)O[C@H]1O[C@@]2(C)[C@@H](O)[C@H](N(C)C)[C@H]1O,8%[9.22 µM],-3%[9.22 µM],-24%[10.9 µM]
COc1cc2c(cc1OC)[C@]13CC[N@+]4(C)CC5=CCO[C@H]6CC(=O)N2[C@@H]1[C@@H]6[C@@H]5C[C@]34O,2%[9.22 µM],13%[9.22 µM],/
Cc1oc2ccc(O)c(CN3CCCCCC3)c2c1C(=O)Nc1cccc(Cl)c1C,-11%,16µM*,-14%[10.9 µM]
Cc1nc(-c2ccc(-c3ccc(C(=O)N4CCc5cc6c(cc54)C4(CCN(C)CC4)CO6)cc3)c(C)c2)no1,16µM*,10µM*,-36%
CN1CCN(c2ccc3ccccc3n2)CC1,-1%,-15%,-32%
CCc1ccccc1Nc1nn2c(=O)c3ccc(C(=O)Nc4cc(C)cc(C)c4)cc3nc2s1,3.2µM*,4µM*,1%[10.9 µM]
[CH3][Hg][Cl],9%[1.84 µM],16µM*,-46%
CCCN1CCc2cccc3c2[C@@H]1Cc1ccc(O)c(O)c1-3,-24%,?,/
Cc1ccc(CCNC(=O)c2cc3cc(S(=O)(=O)N4CCCCC4)ccc3n2C)cc1,7%,?,-16%[10.9 µM]
NS(=O)(=O)C[C-]1C=C[CH]([Sb-]([Cl])([Cl])([Cl])([Cl])[Cl])C=C1.c1ccncc1 (stereo not drawn),4%[9.22 µM],19%[9.22 µM],11%[10.9 µM]
Cc1nc2cc(C(F)(F)F)ccc2n1C1CCN(Cc2nnnn2Cc2ccc3c(c2)OCO3)CC1,-22%,20µM*,-19%
O=C(Cc1ccc(Cl)c(Cl)c1)N1CCCCC1CN1CCCC1 (stereo not drawn),/,/,-17%
[Cd+2].[Cl-].[Cl-],/,1.3µM*,-22%
C=C(C)c1ccccc1 (tested in a mixture with another compound),2%[9.22 µM],7%[9.22 µM],-11%[10.9 µM]
Cc1ccc(NC(=O)Nc2ccc3nc(N4CCN(C)CC4)cc(C)c3c2)cc1F,25µM*,?,4%[10.9 µM]
Nc1ncnc2c1ncn2[C@@H]1O[C@@H](COP(=O)(O)CP(=O)(O)OP(=O)(O)O)[C@H](O)[C@@H]1O,-23%,-11%,/
CCOC(=O)c1cccc(NC(=O)c2cnc(N3CCCCC3)c3ccccc23)c1,0%,?,8%[10.9 µM]
CCC1(CCSC(=N)N)C(=O)NC(=O)NC1=O,6%[9.22 µM],10%[9.22 µM],-15%[10.9 µM]
O=c1[nH]c2ccccc2n1C1CCN(CCCC(c2ccc(F)cc2)c2ccc(F)cc2)CC1,25µM*!,16µM*,-28%
COc1ccc(-c2oc3cc(OC)ccc3c(=O)c2O)cc1,8%,?,-21%
COc1ccc(CNC(=O)Cn2c(SCC(=O)Nc3ccc(C)c(C)c3)nc3ccccc32)cc1,?,?,-11%[10.9 µM]
SMILES,p53ts 32C kill,p53ts 39C kill,Peg3 imprint
Cc1nc2ccccc2c(=O)n1-n1cnnc1,21%,-8%,-4%
[Cl-].[Cl-].[Hg+2],/,25µM*,-85%
COc1ccc2c(c1O)-c1cccc3c1[C@H](C2)N(C)CC3,-10%,-4%,/
COc1cc2cc(c1Cl)N(C)C(=O)C[C@H](OC(=O)C(C)C)[C@]1(C)O[C@@H]1[C@@H](C)[C@H]1C[C@](O)(NC(=O)O1)[C@@H](OC)/C=C\C=C(\C)C2,9%[9.22 µM],-5%[9.22 µM],-30%[10.9 µM]
Cc1c([C@@H](C)C2NC[C@H](C)C[C@@H]2O)ccc2c1C[C@@H]1[C@H]2CC=C2C[C@@H](O)CC[C@@]21C (stereo partly drawn),/,/,-22%[10.9 µM]
COc1cccc2c1C(=O)c1c(O)c3c(c(O)c1C2=O)C[C@](O)(/C(C)=N\O)C[C@@H]3O[C@H]1C[C@H](N)[C@@H](O)[C@H](C)O1,-10%[9.22 µM],-19%[9.22 µM],-35%[10.9 µM]
COc1ccc2c(c[n+](C)c3c4cc5c(cc4ccc23)OCO5)c1OC,5µM*,13µM*,-32%
Cc1nc2c(=O)n(C)c(=O)nc-2n(C)n1,1.1µM*,2µM*,/
O=C(Cn1c(=O)n(Cc2ccccc2)c(=O)c2sc3ccccc3c21)NCc1ccccc1Cl,13µM*,32µM*,13%[10.9 µM]
CCOc1ccc2nc(NC(=O)c3cccn(Cc4ccc(C)cc4)c3=O)sc2c1,0%,1%,9%[10.9 µM]
Oc1ccc2c3c1O[C@H]1c4[nH]c5ccccc5c4C[C@]4(O)[C@H](C2)N(CC2CC2)CC[C@@]314,-9%,?,5%
CCCOC(=O)COc1cc(C)cc2oc(=O)c3c(c12)CCC3,1%,-2%,-11%
Oc1ccc2c3c1O[C@@H]1[C@@H](O)CC[C@]4(O)[C@H](C2)N(CC2CCC2)CC[C@@]314,-4%,12%,/
Oc1ccc([C@H](O)[C@@H]2CCCCN2)cc1O,-2%[9.22 µM],2%[9.22 µM],/
O=C1OC(=O)[C@@H]2[C@@H]1[C@@H]1CC[C@H]2O1,35%,12%,/
CC(=O)OC1=CC2=CC[C@H]3[C@H]4CCC(=O)[C@@]4(C)CC(=O)[C@]3(S)[C@]2(C)CC1,-7%[9.22 µM],6%[9.22 µM],-4%[10.9 µM]
COC(=O)C1CN(C#N)N(c2ccc(Cl)cc2)C12c1ccccc1-c1ccccc12 (stereo not drawn),4µM*,11µM*,/
C[C@@]12CC[C@H]3[C@@H](CC=C4C[C@H](OS(=O)(=O)O)CC[C@]43C)[C@H]1CCC2=O,17%,7%,/
Clc1ccc(N2C[C@H]3CC[C@@H](C2)N3)nn1,-12%,14%,/
CCCCCCn1c(O)c(C=NC2CCCCC2N)c(=O)[nH]c1=O (stereo not drawn),4µM*,5µM*,-47%
O=C(Oc1ccc(S(=O)(=O)F)cc1F)c1ccccc1Cl,4%[9.22 µM],7%[9.22 µM],-2%[10.9 µM]
CC(=O)Oc1ccc(/C=C/c2cc(OC(C)=O)cc(OC(C)=O)c2)cc1,7.9µM*,6.3µM*,-51%
O=C1C=CC(=O)C(Cl)=C1,/,/,-18%
CC(=O)O/C(=C1/C[C@H]2[C@@H]3CC=C4C[C@@H](OC(C)=O)CC[C@]4(C)[C@@H]3CC[C@]2(C)C1=O)C(F)(F)F,4%[9.22 µM],14%[9.22 µM],-21%[10.9 µM]
COc1ccc2[nH]cc(CCN)c2c1,8%,6%,-18%
N=C(N)SCc1ccc(Cl)c2ccccc12 (tested in a mixture with another compound),-7%[9.22 µM],-5%[9.22 µM],1%[10.9 µM]
O=C(NCCc1ccc(Cl)cc1)c1ccc(Nc2nc3ccccc3n3nnnc23)cc1,?,7.9µM*,-5%[10.9 µM]
CCOC(=O)c1ccc(NC(=O)c2cccn(Cc3ccccc3F)c2=O)cc1,-11%,?,-10%[10.9 µM]
CC(=O)c1c(C)nc2ccccc2c1N,13µM*,10µM*,-34%
Cc1nc2cc(C(F)(F)F)ccc2n1C1CCN(Cc2nnnn2Cc2cccs2)CC1,-3%,-7%,-14%
